# Screening data (PubChem)
# HIF-2a block = HIF-2a inhibition; inhibition, % at 18.8 µM; 786-0 RCC cells HIF-2a reporter, luciferase luminescence, overnight; actives 0.72% (n = 360,000);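 active = inhibition of the luminescence signal of 40% or more relative to plate controls, in a single-dose primary screen at 18.75 µM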
# KKLEB tox = counter-screen for CF NF-kB inhibitors: cytotoxicity. KKLEB CF airway cells viability, ATPlite luminescence, overnight; active compounds read low; cells stimulated with P. aeruginosa culture filtrate. activity change (cytotoxicity), % at 5 µM. actives 0.36% (n = 360,000);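 active = corrected activity change at or below -50% at 5 µM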
# CF NFkB inh = cystic fibrosis NF-kB activation inhibition; KKLEB NF-kB-GFP reporter, PAF-induced, GFP fluorescence overnight; inhibition, % at 5 µM; actives 0.86% (n = 360,000);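 active = at least 50% inhibition at 5 µM, scaled per plate between neutral and stimulator controls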;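 note: PAF is a Pseudomonas aeruginosa culture filtrate used as stimulus; plate controls were PAF-stimulated DMSO wells for no effect and unstimulated DMSO wells for full effect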
# TROY signal inh = TROY signaling inhibition | AID 1347056 | inhibition, % at 10 µM | actives 0.98% (n = 360,000) | Q293 LMP1-TROYcd NF-kB luciferase reporter, 4 h;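 active = compounds whose plate-normalised and pattern-corrected inhibition of the luciferase reporter signal at the single screening dose is 50% or more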
# Peg3 prom inh-1 = Peg3 promoter activity inhibition. inhibition, % at 20 µM. actives 1.7% (n = 360,000). HeLa PEG-Prom luciferase reporter, luminescence, overnight;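 active = inhibition of at least 50% at 20 µM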
# TWEAK-Fn14 inh = blocks TWEAK-Fn14 interaction in a reporter cell assay; inhibition, % at 10 µM; TWEAK-stimulated Fn14 reporter cells, luciferase luminescence, 8 h; actives 2% (n = 360,000); in the data active = inhibition above about 50%
# Peg3 prom inh-2 = Peg3 promoter inhibition confirmation. shares compounds with Peg3 prom inh-1. HeLa PEG-Prom luciferase reporter, luminescence, overnight. inhibition, % at 20 µM. actives 84% (n = 1,300);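 active = at 20 µM dose, 40% or more inhibition averaged across four replicates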
# * = called active by the depositor; nt = not tested or not shown. A selection: hits, their analogues and other compounds. The true share with any hit is near 4%.
SMILES,HIF-2a block,KKLEB tox,CF NFkB inh,TROY signal inh,Peg3 prom inh-1,TWEAK-Fn14 inh,Peg3 prom inh-2
COC(=O)c1ccc(O)cc1,3,-15,-13,14,6,4,nt
O=C(c1ccccc1)N(C(=O)c1ccccc1)c1ncnc2c1C(c1ccccc1)c1c(ccc3ccccc13)O2 (stereo not given),21,-4,56*,10,78*,47,77*
COc1ccc(O)c(CN2CCC(n3nccc3NC(=O)C3CCCC3)CC2)c1,10,-6,-25,16,-3,1,nt
Cc1ccc2sc(N(CCCN(C)C)C(=O)c3ccc(S(=O)(=O)N(C)C4CCCCC4)cc3)nc2c1C,-11,-17,36,0,104*,-22,100*
CN(CC(=O)Nc1cccc(F)c1)C(=O)c1cccc(S(=O)(=O)N2CC3(C)CC2CC(C)(C)C3)c1 (stereo not given),12,34,-33,-8,17,2,nt
COc1cc2nc(SCC(=O)NCc3ccco3)n(Cc3ccc(Cl)cc3)c(=O)c2cc1OC,20,5,42,-3,51*,-4,12
COc1cc(NC(=O)c2cccs2)c(C(=O)OCC(=O)c2cc(C)n(-c3ccccc3)c2C)cc1OC,23,-11,15,-32,59*,15,83*
CCN1C(=NCCc2cccs2)N[C@@H](c2cccs2)C(C(=O)OC)=C1C,-9,-3,7,-23,-37,-22,nt
COc1ccc(CN(C(=O)CSc2nnc(-c3ccccc3C)o2)c2ccc(F)cc2)cc1,-2,-11,16,-17,31,17,nt
O=C1/C(=C/c2ccccc2)CCc2ccc(Cl)nc21,12,4,-4,21,76*,72*,11
CCNC(=O)c1c(NC(=O)c2cc(-c3cc(C)ccc3O)n[nH]2)sc2c1CCCC2,-10,-33,19,16,60*,-6,17
COc1ccc(NC(=O)COC(=O)CCC(=O)c2cccs2)cc1OC,11,8,-13,2,-1,-3,nt
Cn1cnnc1Sc1ccc(C(=O)OCC(=O)Nc2ccccc2)cc1[N+](=O)[O-],6,-3,-1,8,-13,18,nt
CCOC(=O)c1cc2c(=O)n3ccccc3nc2n(CCOC)c1=NC(=O)c1ccncc1,7,2,2,-3,7,3,nt
O=S(=O)(c1cccc(F)c1)N1CCN(c2nc(-c3cccnc3)nc3ccccc23)CC1,-37,-16,-3,-8,53*,35,55*
CC1CCN(c2ccc(-c3cccs3)nn2)CC1,78*,-81*,-22,66*,82*,105*,78*
CCCN(CC(=O)Nc1ccccc1OC)C(=O)CSC(=S)N1CCCC1,11,-23,-4,11,8,5,nt
CC(C)C(NC(=O)C1CCCCC1)C(=O)Nc1ccncc1 (stereo not given),23,-2,4,-3,11,2,nt
O=[N+]([O-])c1cccc(/C=N/Nc2nnc(-c3ccccc3)c(-c3ccccc3)n2)c1,18,7,20,-27,12,-4,nt
C[C@@H]1CN([C@H](C)CO)C(=O)CCCn2nncc2CO[C@@H]1CN(C)S(=O)(=O)c1ccc2c(c1)OCCCO2,-4,-12,18,0,2,-7,nt
C[C@@H](NC(=O)c1nc[nH]c1C(=O)N(C)Cc1ccccc1)c1ccccc1,19,-1,4,-7,-2,-16,nt
COc1cc(Nc2c3ccccc3nc3ccccc23)cc(OC)c1OC,46*,5,-96,-36,107*,1,99*
CC(/C=N\Nc1nnc2c(n1)[nH]c1c(C)cccc12)=C\c1ccco1,-98,-36,19,16,65*,-40,14
CC(C)(C)OC(=O)NCCCCCNC(=O)c1[nH]cnc1C(=O)N[C@@H](Cc1ccccc1)C(=O)OC(C)(C)C,16,-3,3,-3,51*,-67,40
CC(=O)Nc1ccc(S(=O)(=O)N2CCN(Cc3csc(C)n3)CC2)cc1,10,4,-6,10,11,-4,nt
SMILES,HIF-2a block,KKLEB tox,CF NFkB inh,TROY signal inh,Peg3 prom inh-1,TWEAK-Fn14 inh,Peg3 prom inh-2
CCN(CC)C1CCN(C(=O)c2ccc(OC3CCN(C(=O)CCOC)CC3)cc2)C1 (stereo not given),-4,8,-10,-13,-7,12,nt
O=C1CC(c2ccccc2)CC(O)=C1C=NCc1ccncc1 (stereo not given),17,-4,13,-3,6,11,nt
COc1cc(/C=C/c2ccc3cccc(O)c3n2)c(Br)cc1O,-141,-10,-6,-12,98*,20,92*
CCc1nnc(NC(=O)CSc2nnc(-c3ccc(S(=O)(=O)N4CCCC4)cc3)n2CC)s1,15,6,-4,6,-2,10,nt
Cc1ccc2oc(/N=C(\N)NC(=O)C(C)(C)C)nc2c1,81*,-61*,-20,92*,82*,104*,85*
CCCN(CCC)CCCNC(=O)CC(C(=O)N1CCc2ccccc21)n1ccnc1 (stereo not given),-15,-25,-13,10,2,22,nt
Cc1nc2c(-c3ccc(Cl)cc3)c(C)[nH]n2c(=O)c1Cc1ccccc1,-22,-11,16,32,59*,40,67*
CC(C)(C)OC(=O)NCc1ccc(CNC(=O)c2nc[nH]c2C(=O)N2CCN(C(=O)OC(C)(C)C)CC2)cc1,9,-11,-3,22,51*,34,28
Cc1nn(C)c(C)c1NC(=O)CSc1nc(Cc2ccccc2)nc2c1cnn2-c1ccccc1,1,-6,0,-1,96*,-43,1
Fc1cccc(Cc2c(-c3ccco3)nc3c4ccccc4ccn23)c1,-235,-20,-6,7,-271,51*,nt
O=C(Nc1ccc(CN2CCCCC2)cc1)Nc1ccc(Br)cc1Cl,5,-31,22,-14,67*,-29,96*
O=C(Nc1cccc(S(=O)(=O)N2CCOCC2)c1)c1ccc2c(=O)n3c(nc2c1)CCCCC3,11,-6,-13,32,51*,31,51*
CCOc1ccc(C(C(=O)NCC2CCCO2)N(C(=O)c2snc(C(N)=O)c2N)c2cccc(F)c2)cc1 (stereo not given),22,5,-3,4,22,2,nt
c1ccc(CCCNCCCn2cnc3c(OCc4ccccc4)ncnc32)cc1,-17,10,1,8,56*,1,83*
COc1ccc(CN(C)C(=O)CSc2nnc(C3CC3)n2C2CC2)cc1,7,-4,-18,4,-6,-3,nt
O=C(NCCNC(=O)c1ccco1)c1ccc(F)cc1,5,4,13,22,-12,6,nt
